Assay outcomes: PubChem, National Center for Advancing Translational Sciences (NCATS)
Tau fibril ThT = blocks human tau fibril formation measured by thioflavin T; recombinant tau K18 P301L, heparin-induced fibrillization, ThT fluorescence; Potency, µM (titrated, usually from 57.4 µM), for the others: top-dose activity, negative = inhibition, most hits filed as inhibitors; 2.1% of 270,000 active; note: % is set by controls: 0 for no effect and ±100 for the full control effect; nearly all actives have a fitted effect of over 55% in size
Target sequence (P10636 561-689 P618L limits assumed): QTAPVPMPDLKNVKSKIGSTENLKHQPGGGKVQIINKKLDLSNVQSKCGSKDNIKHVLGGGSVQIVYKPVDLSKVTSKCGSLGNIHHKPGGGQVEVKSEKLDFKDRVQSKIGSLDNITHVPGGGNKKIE
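Tau K18 P301L fragment (15 uM unlabeled plus 0.24 uM Alexa 594-labeled) in 100 mM sodium acetate pH 7 with compound, fibrillization induced by 20 uM heparin for 6 hr at 37 C. Thioflavin T (30 uM) added, fluorescence read after 1 hr (ex 450, em 510 nm).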
HTT ATP protect = Huntington cell model cytoprotection by ATP luminescence; Potency, µM (top dose mostly 56.4 µM), inactives show cytoprotection (ATP increase), actives largely listed as activators; PC12 HTT-Q103 induced, cytoprotection, ATP luminescence, 40 h; 0.14% of 230,000 active; note: % of control where 0% means no effect; nearly all actives have a fitted effect of over 45% in size
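Cells were plated at 1500 per well in phenol red-free DMEM with 5% equine and 5% calf serum. Tebufenozide (100 nM final) and compounds were added, then ATPlite reagent, and luminescence was read.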
Tau FP inhib = blocks human tau fibril formation measured by polarization; K18 P301L tau heparin fibrillization, Alexa594 FP, 6 h; Potency, µM (highest dose often 57.7 µM), for the others: at the top dose activity, negative = inhibition, hits mostly inhibitors; 0.39% of 280,000 active; AID 1468; note: % is set by controls: 0 for no effect and ±100 for the full control effect; nearly all actives have a fitted effect of over 55% in size
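Steps: dispense K18 P301L tau (15 uM plus 0.24 uM Alexa 594 tracer, final) in pH 7 sodium acetate; add compound; add heparin (20 uM final); incubate 6 hr, 37 C; add ThT (30 uM final); after 1 hr ambient, read FP.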
HttQ103 aggreg = reduces HttQ103-GFP aggregates in PC12 cells | PC12 HttQ103-GFP aggregates, Acumen cytometry, 40 h | Potency, µM (series often up to 46.1 µM), for the others: top-dose activity change, negative = inhibition, actives largely listed as inhibitors | 1.1% of 220,000 active | AID 1688; note: % is set by controls: 0 for no effect and ±100 for the full control effect; nearly all actives have a fitted effect of over 60% in size
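Using laser scanning cytometry, GFP-positive aggregates were counted after lysis of PC12 cells induced with 100 nM tebufenozide to express HTT exon 1 Q103–GFP. Compounds were tested in titration.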
Tau fluor counter = counter-screen for tau fibril formation inhibitors; tau K18 P301L Alexa594 fluorescence, heparin fibrillization; AID 1463; Potency, µM (highest dose often 57.7 µM), without a hit: at the highest dose activity change, negative = decrease; 0.93% of 280,000 active; note: % is set by controls: 0 for no effect and ±100 for the full control effect; nearly all actives have a fitted effect of over 55% in size
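Human tau K18 P301L (15 uM unlabeled, 0.24 uM Alexa 594-labeled) in 100 mM sodium acetate pH 7 with 20 uM heparin, 6 hr at 37 C. ThT 30 uM added, 1 hr ambient; Alexa 594 FP and total fluorescence read at 555/632 nm.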
The depositor's hits bear a star; ? = inconclusive; · = not tested or not shown; [ ] = remark or other dose. The list is not random: actives were taken first. Their share in the collection is about 3.7%. Calls come from the whole dose curve; as a rule, active = well fitted curve in the direction sought with a large enough effect; inconclusive = small, poorly fitted or top-dose-only effect, or another doubt; inactive = no such curve, though single readings can be large; an effect the other way counts as inactive or inconclusive. Potency is the fitted concentration of half-maximal effect.

SMILES	Tau fibril ThT	HTT ATP protect	Tau FP inhib	HttQ103 aggreg	Tau fluor counter
COc1cc(/C=C/c2[nH]c(=O)[nH]c(=O)c2[N+](=O)[O-])ccc1OCCC(C)C	?	12.6µM*	6.5%	?	-8.0%
Cn1nc(C(F)(F)F)c(/C=N/OC(=O)c2ccccc2)c1Sc1ccc(Cl)cc1	-6.4%	-8.0%	-6.1%	14.1µM*	-15.6%
O=C(CCl)NCc1cc(-c2ccc(Cl)cc2)no1	-5.3%	-198.0%	5.5%	35.5µM*	-0.1%
O=C(O)c1cc(C(=O)O)nc(C(=O)O)c1	·	-0.3%[10 µM]	·	·	·
Oc1ccc2ccccc2c1/C=C\c1ccc2c(Br)cc(Br)c(O)c2n1	·	-0.9%[10 µM]	·	·	·
Nc1ccccc1Nc1cc(-c2ccccc2)[nH]n1	14.1µM*	-13.4%	7.5%	-18.1%	?
CCCOc1ccc(C(=O)NNC(=S)NC(=O)c2cc(-c3ccc(Cl)cc3)nc3ccccc23)cc1	-4.1%	-14.5%	14.2%	-27.9%	-18.6%
N#C/C(=C\c1ccc(-c2ccc(C(=O)O)cc2)o1)c1nc2ccccc2[nH]1	?	-17.2%[10 µM]	-7.0%	2.6%[9.22 µM]	?
CCOc1ccc(NC(=O)Cn2c(=O)c(CNc3ccc(OC)cc3)cc3ccc(OC)cc32)cc1	?	·	?	·	20µM*[quencher]
CC(C)Oc1ccc(CNC(=O)c2ccc(CS(=O)c3cccc(Cl)c3)o2)cc1 (stereo not given)	-4.5%	·	6.9%	·	-5.1%
Cc1nn(-c2ccccc2)c(C)c1/C=N/Nc1nc2ccccc2[nH]1	-2.2%	-79.9%[10 µM]	3.6%	4.5%	-3.0%
c1ccc(Nc2ccc(-n3ccnc3)nn2)cc1	?	-47.1%	7.1%	15.1%	-16.3%
CC1(C)Cc2ccccc2C(/C(=N/O)C(N)=O)=N1	-10.2%	-17.8%	-0.7%	0.7%	-1.7%
Cc1ccc(Nc2c(-c3c[nH]c4ccccc34)nc3ccccn23)cc1	?	·	-3.7%	·	8.91µM*[quencher]
C=CCc1cccc(/C=N/NC(=O)C(C)Nc2cccc(C)c2)c1O (stereo not given)	-9.3%	-128.0%	2.9%	11.2µM*	?
CCc1ccc(-n2c(=O)c3sc4ccccc4c3n(Cc3cccc(F)c3)c2=O)cc1	5.0%	·	-5.7%	·	-2.3%
S=C1Cc2ccccc2N1	0.708µM*	1.26µM*	?	-21.0%[9.22 µM]	8.91µM*[quencher]
CCC(=O)NC1Cc2ccccc2C(c2ccccc2)C1 (stereo not given)	0.0%	-43.0%	-5.1%	·	-4.8%
C(=N\Nc1nc(Nc2ccccc2)nc(Nc2ccccc2)n1)/c1ccncc1	-1.1%	·	?	·	-2.2%
CCCCCn1c(=O)[nH]c2cc(C(=O)NCc3ccc4c(c3)OCO4)ccc2c1=O	-12.7%	-37.2%	?	?	-9.2%
COc1cc(/C=N/Nc2ccc(S(N)(=O)=O)cc2[N+](=O)[O-])cc(OC)c1O	1.78µM*	2.2%[10 µM]	8.1%	2.3%[9.22 µM]	?
C=CCOCCN(C)C1=NS(=O)(=O)c2cc([N+](=O)[O-])ccc21	2.2%	-67.5%	5.0%	-22.5%	1.4%
COc1ccc(N2CCN(S(=O)(=O)CCNC(=O)Cc3ccc(Cl)cc3)CC2)cc1	-2.1%	·	1.2%	·	-4.2%
CCOc1ccc(OCc2ccc(C(=O)N/N=C(\C)c3ccccn3)cc2)cc1	?	-41.0%[10 µM]	7.7%	?	-1.8%
COc1ccc2ncn(-c3ccccc3)c2c1	-12.8%	23.2%[10 µM]	-10.1%	10µM*	-6.6%
SMILES	Tau fibril ThT	HTT ATP protect	Tau FP inhib	HttQ103 aggreg	Tau fluor counter
O=C(Cn1nnc(-c2ccccc2)n1)N/N=C/c1cccc([N+](=O)[O-])c1	-9.7%	·	3.6%	7.0%	-27.4%
CC1=CC(C)(C)N2C(=O)C(=Nc3ccc(O)cc3)c3cccc1c32	12.6µM*	7.8%[10 µM]	28.2µM*	4.6%[9.22 µM]	?
Cc1ccc(N(CC(=O)N2CCN(c3cccc(C)c3C)CC2)S(=O)(=O)c2c(C)nn(C)c2C)cc1	?	·	3.9%	·	-18.6%
COc1ccccc1C(=O)Nc1nc(-c2ccc(S(=O)(=O)N3CCOCC3)cc2)cs1	-4.8%	-90.3%	-2.1%	2.51µM*	?
CCSc1nnc(NC(=O)C(C(F)(F)F)C(F)(F)F)s1	22.4µM*	5.0%	?	?	-20.6%
CCOC(=O)c1c(C)oc2c1c(C(c1cccnc1)N1CCOCC1)c(O)c1ccccc12 (stereo not given)	17.8µM*	-12.5%	-4.8%	3.2%	?
CCOc1ccc(-c2cc3c(=O)n(CC(=O)Nc4cc(F)ccc4C)ccn3n2)cc1	-4.2%	·	-7.3%	·	-3.5%
COc1cccc(Nc2nc(N)c([N+](=O)[O-])c(NCc3ccccc3)n2)c1	?	25.1%[10 µM]	?	20.9%[9.22 µM]	15.8µM*[quencher]
CCCCC(CCC(=O)O)(C(=O)OCC)c1csc(Nc2ccccc2)n1 (stereo not given)	-17.1%	-14.4%[10 µM]	4.1%	-0.4%[9.22 µM]	-3.3%
Cc1ccc(-c2cc3ncc(C(=O)c4cc([N+](=O)[O-])ccc4O)cn3n2)cc1	10µM*	·	2.8%	·	-29.1%
C/C(=N\NC(=O)c1ccc(Br)cc1)C1C(=O)c2ccccc2C1=O	3.98µM*	-56.2%	?	?	?
COc1ccc(N/C=C2\CCc3ccccc3C2=O)cc1	0.891µM*	-49.4%[10 µM]	-14.7%	16.9%[9.22 µM]	28.2µM*[quencher]
Cc1ccc(/C=N/c2sc3c(c2C#N)CCC3)s1	2µM*	-13.8%[10 µM]	-4.5%	10.9%	-25.2%
Cc1cc2c(C)nc(N/N=C/c3ccc(F)cc3)nc2o1	?	-8.7%[10 µM]	6.1%	0.1%	-14.9%
O=[N+]([O-])c1ccc(N/N=C/c2sc(N3CCOCC3)nc2-c2ccccc2)c(S(=O)(=O)Nc2ccccc2Cl)c1	2.9%	-28.9%	1.9%	?	-1.9%
c1ccc(-c2n[nH]c3c2oc2ccccc23)cc1	-9.8%	-33.0%	?	·	?
Cc1nc(C(F)(F)F)c(C(=O)N/N=C(\N)c2ccccn2)s1	-7.8%	-164.1%	-5.2%	22.4µM*	-1.3%
CCOC(=O)Cn1cnc2c(cnn2-c2ccc(Cl)cc2)c1=O	?	-68.0%	-13.6%	15.8µM*	-21.8%
Cc1ccc([N+](=O)[O-])cc1NC(=O)c1cccs1	4.6%	-26.9%	2.2%	15.2%	1.2%
O=C(NCCCN1CCOCC1)c1sc2cc([N+](=O)[O-])ccc2c1Cl	28.2µM*	·	?	-7.9%	-25.9%
CN1CCc2c(sc(NC(=O)c3cc4cc([N+](=O)[O-])ccc4s3)c2C(N)=O)C1	2.24µM*	-201.9%	2.5%	7.08µM*	?
Cc1ccc2occ(CC(=O)N(Cc3ccc(Cl)cc3)C3CCS(=O)(=O)C3)c2c1 (stereo not given)	1.6%	·	-6.4%	·	-12.6%
O=C(NCCc1c[nH]c2ccccc12)c1cc2sccc2n1Cc1ccccc1	-18.1%	-26.4%	-7.4%	3.4%[9.22 µM]	8.91µM*[quencher]
N#Cc1ncc(-c2ccc3c(c2)OCCOCCOCCOCCOCCO3)nc1C#N	22.4µM*	·	?	?	-9.6%
C1CCC(c2nn3c(-c4n[nH]c5c4CCC5)nnc3s2)CC1	-5.4%	-23.4%	-1.4%	-13.6%	3.3%
